Source: PubChem BioAssay AID686979 (National Center for Advancing Translational Sciences (NCATS), 2013)
Out of some 420,000 compounds screened, about 50,000 (12%) were called active. Roughly 26% stayed inconclusive and do not appear here. The list comes from a sample in which actives are over-represented; it also holds similar structures and randomly drawn compounds. Unmarked numbers belong to inactive results. The call rests on the fitted dose curve; in most records, active means well fitted inhibition curve with a large enough effect; inconclusive means small, poorly fitted or top-dose-only effect; inactive means flat fitted curve, though single readings scatter.

Test: qHTS for Inhibitors of human tyrosyl-DNA phosphodiesterase 1 (TDP1): qHTS in cells in presence of CPT; further: nearly all actives have a fitted effect of over 55% in size
Details: chicken DT40 Tdp1-/-;hTDP1 cells + 20 nM CPT, ATP luminescence, 48 h; series mostly up to 46.2 µM; activity change, negative = growth inhibition: at the top concentration
Outline: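 Chicken DT40 Tdp1-/- cells stably complemented with human TDP1 were seeded at 400 cells/well in medium containing 20 nM camptothecin, exposed to pin-transferred compounds, and grown at 37 °C for at least 48 hr. Viability was read as ATP luminescence.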
On the % scale 0 is the no-effect control and ±100 the full control effect; potency means the concentration at half of the fitted maximal effect.

SMILES | activity change, negative = growth inhibition | Potency
CCn1nc(C)c(CNC(=O)C2CCC(=O)N(Cc3cccc(F)c3)C2)c1C (configuration not stated) | -11.6% | –
O=C(NC1CC1)C1CCCN(C(=O)NC2CCCCC2)C1 (configuration not stated) | -12.4% | –
COc1ccc(CNC(=O)CN(C(=O)c2csnn2)c2cnc3ccccc3c2)cc1 | -24% | –
CCOc1ccc(S(=O)(=O)NCCCn2ccnc2)cc1NC(C)=O | 4.07% | –
Cc1cc2nn(-c3ccc(Cl)cc3)nc2cc1NC(=O)C(C)C | -6.45% | –
Cc1ccccc1NC(=O)c1c(NC(=O)c2ccccc2F)sc2c1CCC(C)C2 (configuration not stated) | 6.23% | –
CCOc1ccc(C(C(=O)NCCOC)N(CCOC)C(=O)CCC(=O)Nc2ccccn2)cc1 (configuration not stated) | -15.2% | –
CCS(=O)(=O)N1CCC(N2CCN(c3ccccc3)CC2)CC1 | 3.97% | –
Cc1c(C(=O)NCC(c2ccco2)N2CCCC2)oc2ccc(Cl)cc12 (configuration not stated) | – | 20.6 µM (active)
Cc1ccc(S(=O)(=O)N(CCCN(C)C)Cc2ccc3c(c2)OCO3)cc1 | – | 16.4 µM (active)
CC(=O)c1ccc(F)c(-c2cc(C)cc3c2OC(CNC(=O)Cc2c[nH]c4ccccc24)C3)c1 (configuration not stated) | 11.9% [at 9.04 µM] | –
CCc1ccc(N2C(=O)CN(S(=O)(=O)CC)CC2(C)C(=O)NC2CCCCC2)cc1 (configuration not stated) | -10.8% | –
Cc1ccc(SCC(=O)Nc2nncs2)cc1 | -23.3% | –
Nc1ccccc1SCc1cc([N+](=O)[O-])cc2c1OCOC2 | -9.92% | –
CCc1ccc(NC(=O)CCNS(=O)(=O)c2cccs2)cc1 | -1.58% | –
CCCC1CCC(=NNC(=S)NCCc2ccccc2)CC1 (configuration not stated) | – | 16.4 µM (active)
C/C(Nc1ccc2oc(=O)ccc2c1)=C1/C(=O)CC2[C@@H]1C2(C)C (some centres not stated) | 6.03% [at 9.04 µM] | –
Brc1cccc(-c2nnn3c2nc(NC2CCCCC2)c2ccccc23)c1 | 0.81% | –
COc1ccc(C(C)C)cc1S(=O)(=O)Nc1ncn[nH]1 | 6.77% | –
COc1cc2c(C(=O)O)c(C)n(C)c2c2ccccc12 | -17.2% | –
CC(=O)N1Cc2cc(C(=O)NCc3cccc(F)c3)nc(-c3cccc(C4=CCCC4)c3)c2[C@H]1CCO | – | 18.4 µM (active)
O=C(NCCCN1CCOCC1)C1CCCN(S(=O)(=O)N2CCCCC2)C1 (configuration not stated) | -7.98% | –

SMILES | activity change, negative = growth inhibition | Potency
Cc1ccc(NC(=S)NC2CCCC2)cc1 | -12.1% | –
COc1ccc(/C=C(/NC(=O)c2ccccc2)C(=O)Nc2cccc(C(=O)O)c2)cc1 | 2.84% | –
CC1CCc2c(sc3nc4n(c(=O)c23)CCS4)C1 (configuration not stated) | -28.3% | –
O=C(O)/C=C/C(=O)NNc1ccc([N+](=O)[O-])cc1 | – | 20.6 µM (active)
Cc1nn(CC(=O)N2CCCCC2)c(=O)c2nn(-c3ccccc3)c(C)c12 | -16% | –
Cc1cccc(NC(=O)c2cccc(S(=O)(=O)N3CCCC3)c2)n1 | -29.7% | –
CCN(CC)CCN(C)C(c1ccnc2ccccc12)c1nnnn1-c1ccc2c(c1)OCCO2 (configuration not stated) | -31.6% | –
COc1cccc(-c2ccc(C#N)c(SCC(=O)NCCc3ccc(Cl)cc3)n2)c1 | -4.8% | –
O=C(COC(=O)Cc1ccccc1F)NNC(=O)c1ccc(Cl)cc1 | -7.31% | –
CSCCC(NC(=O)COc1ccccc1)C(=O)OCCOc1ccc(F)cc1 (configuration not stated) | 1.47% | –
COc1cc2c(cc1OC)C(c1ccncc1)CC(=O)N2 (configuration not stated) | 3.17% | –
CC(=O)Nc1ccc(Nc2c3ccccc3nc3ccccc23)cc1 | – | 0.326 µM (active)
Cn1c(SCC(=O)NC2CCCCC2)nnc1-c1cc2ccccc2o1 | -15.6% | –
CCOC(=O)c1c(C)[nH]c(C)c1C(=O)COC(=O)/C=C/c1cccc([N+](=O)[O-])c1 | -20.3% | –
CCn1cc(C(=O)N[C@@H](C)C(=O)NCCO)c(=O)c2cc3c(cc21)OCO3 | 9.66% | –
Cc1ccccc1NC(=O)NNC(=O)OC(C)(C)C | 11.6% | –
CCCCS(=O)(=O)c1oc(-c2cccs2)nc1S(=O)(=O)c1ccccc1 | – | 0.82 µM (active)
CC1=C(C(=O)OCc2ccccc2)C(c2ccc(C(F)(F)F)cc2)NC(=O)N1CCCCCC(=O)O (configuration not stated) | -2.79% | –
CC(C)CCC(=O)Nc1cc(S(=O)(=O)N2CCOCC2)ccc1N1CCCC1 | -0.988% | –
COc1ccc(C(=O)NNc2cc(C)nc(NNC(=O)c3ccc(OC)cc3)n2)cc1 | 1.43% | –
Nc1ccn(CC(=O)N2CCN(c3ccccn3)CC2)c(=O)n1 | 9.16% | –
CCN(c1ccccc1)S(=O)(=O)c1ccc(NC(=O)C(C)(C)C)cc1 | -28.5% | –

SMILES | activity change, negative = growth inhibition | Potency
CCOC(=O)c1ccccc1NC(=O)c1sc2nc(-c3ccc(F)cc3)cn2c1C | 20% | –
Cc1cnc(CN(C)C(=O)CC2C(=O)NCCN2Cc2cccc(F)c2F)[nH]1 (configuration not stated) | 2.68% | –
COc1ccc(-c2nnc(-c3ccc4ccccc4c3)o2)cc1 | -22.7% | –
Cc1cccc(C(=O)N2CCN(S(=O)(=O)N3CCCCC3)CC2)c1 | -15.7% | –
O=C(COc1ccc2c3c(c(=O)oc2c1)CCCC3)NCC(O)c1ccccc1 (configuration not stated) | – | 20.6 µM (active)
CCc1cccc(CC)c1NC(=O)COc1ccccc1C(=O)c1cc(C#N)c(=O)n(C2CCCCC2)c1 | – | 18.4 µM (active)
COc1cccc(N2C(=O)CC(N3CCc4ccccc4C3)C2=O)c1 (configuration not stated) | -2.6% | –
CCCC(C(=O)NC1CCCC1)N(C(=O)Cn1nnc(-c2ccc(C)o2)n1)c1cccc(O)c1 (configuration not stated) | 7.3% | –
O=C(Cn1cc(C(=O)C2CC2)c2ccccc21)Nc1ccccc1Cl | -8.18% | –
COC(=O)c1cc(NC(=O)c2cccnc2)ccc1N1CCOCC1 | 6.29% | –
COc1ccc(C(=O)Nc2cc(C)ccc2NC(=O)COc2ccccc2)cc1 | 10.8% | –
C[C@H]1CN([C@@H](C)CO)C(=O)CCCn2cc(nn2)CO[C@@H]1CN(C)S(=O)(=O)c1ccccc1C#N | 0.957% | –
Cc1nn(C(C)C(=O)N2CCOCC2)c(=O)c2nn(-c3ccccc3)c(C)c12 (configuration not stated) | 8.07% | –
Cc1ccc(C(=O)Nc2ccn(C)n2)cc1 | 6.62% | –
CCOC(=O)C1CCN(c2ncnc3c2oc2ccc(Br)cc23)CC1 | -22.5% | –
OC(CBr)CN1CCCCC1 (configuration not stated) | -5.66% | –
O=C(Nc1ccc(N2CCOCC2)cc1)c1cccc(S(=O)(=O)N2CCOCC2)c1 | -10% | –
CCCCc1nc2cc(C(=O)NCCc3cnn(C)c3)ccc2o1 | -21.1% | –
c1ccc(CNc2ncnc3[nH]ncc23)cc1 | – | 20.6 µM (active)
Cc1cc(NC(=O)CSc2nnc(-c3ccco3)n2N)no1 | 8.93% | –
O=C(c1cccc(S(=O)(=O)Nc2ccccc2Cl)c1)N1CCN(C(=O)c2ccco2)CC1 | -7.9% | –
COc1ccccc1OCCCC(=O)Nc1ccc2c(c1)OCCO2 | -7.91% | –

SMILES | activity change, negative = growth inhibition | Potency
COCC(=O)N1CCc2ccc(NC(=O)c3ccccc3Cl)cc2C1 | 5.3% | –
CCN(C(=O)Cn1c(=O)nc(-c2ccccc2)c2cc(Cl)ccc21)c1cccc(C)c1 | 11.6% | –
O=C(CN1C(=O)NC2(CCCC2)C1=O)Nc1cc(C(F)(F)F)ccc1N1CCOCC1 | 5.6% | –
CCOC(=O)c1cc(C#N)c(N2CCCCC2)nc1-c1ccccc1 | -8.91% | –
Cc1ccc(NC(=O)c2cn3c4c(ccc(Cl)c4c2=O)OC(C)C3)cc1C (configuration not stated) | -0.412% | –
O=C(CN1C(=O)NC2(CCCCCC2)C1=O)NCc1ccc(F)cc1 | 14% | –
O=C(c1cc(S(=O)(=O)N2CCOCC2)ccc1Cl)N1CCOCC1 | 11% | –
COc1ccc2nc(NC(=O)[C@@H]3CCCN3C(=O)c3cccs3)sc2c1 | 3.56% | –
CC(C)CNC(=O)C1(C)CCCN1C(=O)CSc1ccccc1 (configuration not stated) | -17.6% | –
O=[N+]([O-])c1cccc(S(=O)(=O)NCc2ccccn2)c1 | -19.3% | –
CCn1cc(C(=O)NCCC(=O)NCCO)c(=O)c2cc3c(cc21)OCO3 | 4.51% | –
CC(C)N(C(=O)CSc1nnc(NC2CC2)s1)c1ccccc1 | -8.77% | –
Cc1sc2nc(CSCC(=O)Nc3c(Cl)cccc3Cl)[nH]c(=O)c2c1C | – | 7.31 µM (active)
CSc1ncc(Cl)c(C(=O)Nc2ccc(S(=O)(=O)N3CCCC(C)C3)cc2)n1 (configuration not stated) | – | 8.2 µM (active)
CCN1C(=O)[C@@H]2[C@@H](c3ccc(-c4cccc(Cl)c4)cc3)N3CCC[C@@]3(C(=O)OC)[C@@H]2C1=O | – | 14.6 µM (active)
CCOc1ccc(CC(=O)NC2CCN(Cc3ccccc3)CC2)cc1 | -11.6% | –
Cc1cc(C)cc(N(CC(=O)NC2CCCC2)C(=O)CCC(=O)Nc2nccs2)c1 | 0.0142% | –
CCCCN(C)C(=O)c1ccc2c(c1)N(CC)C(=O)c1ccccc1S2(=O)=O | -26.8% | –
CCc1nn(-c2cc(Oc3cccc4ccccc34)nc(-c3ccccc3)n2)c(N)c1C#N | – | 10.3 µM (active)
COc1cccc(/C=C/C(=O)OCC(=O)N2CCCc3ccccc32)c1 | 10.1% | –
O=C(NCCCn1ccnc1)/C(=C\c1ccccc1F)NC(=O)c1ccccc1 | -2.69% | –
CCOC(=O)c1ccc(NC(=O)Cn2nnc(-c3ccc(C)cc3)n2)cc1 | -29% | –

SMILES | activity change, negative = growth inhibition | Potency
COc1cc(OC)cc(C(=O)NCC(=O)N2CCCCCCC2)c1 | -3.83% | –
O=C(Nc1ccon1)c1nc[nH]c1C(=O)NCc1ccccc1 | -29.3% | –
O=C(NCc1ccc(F)cc1)C1CCN(C(=O)Nc2ccc(F)cc2)CC1 | 7.91% | –
CC1(C)CC(=O)C=C(N2CCCC2)C1 | 5.46% | –
Cc1ccc(O)c(NC(=O)c2cc(-c3ccc(F)cc3)no2)c1 | -16.7% | –
COc1ccccc1C(=O)NCCC(=O)N(C)Cc1cccnc1 | 0.238% | –
COc1cc(OC)cc(C(=O)Nc2ccc3nc(Nc4cccc(C(F)(F)F)c4)cc(C)c3c2)c1 | – | 9.2 µM (active)
COc1ccccc1C(=O)Nn1c(-c2cccs2)nc2ccccc2c1=O | – | 18.4 µM (active)
O=C1N/C(=C/c2cccs2)C(=O)N1Cc1ccc(F)cc1 | -8.67% | –
CCCC(=O)Nc1cc2nn(-c3ccccc3)nc2cc1C | -1.95% | –
COc1ccccc1/C=C/C(=O)NC(=S)N1CCOCC1 | -1.22% | –
CCCn1c(NCc2ccc(N(CC)CC)cc2)nc2ccccc21 | – | 25.9 µM (active)
CC(C)CC(=O)c1c[nH]c(C(=O)NCc2ccccc2)c1 | 12.3% | –
CC(C)(C)n1nc2c(c1NC(=O)c1cc3ccccc3o1)CSC2 | -29.8% | –
S=C(NCCc1ccccc1)Nc1ccccc1 | -25.1% | –
Cc1cc(C)cc(NS(=O)(=O)c2ccc(Oc3ncc(C(F)(F)F)cc3Cl)cc2)c1 | – | 23.1 µM (active)
CC(=O)Nc1c2c(nn1-c1cccc(C)c1)CSC2 | -12.1% | –
O=C(O)COc1ccc(/C=N/O)cc1Br | -0.568% | –
COc1ccc(-c2ccc3[nH]c4c(c3c2)CCN2C[C@H]3[C@H](C)ON(C)[C@H]3C[C@@H]42)cc1 | – | 20.6 µM (active)
